The values that follow come from PubChem BioAssay AID540321 (Johns Hopkins Ion Channel Center, 2011).

SMILES strings stand for the structures. Active and inactive are the calls of the source.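 The calls were made as follows: active = Inhibition of the Kir2.1 potassium channel over 30% at some tested dose, plus a fitted dose response curve; inactive = no Kir2.1 inhibition at any dose, or no curve fitted.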

Sequence of Inward rectifier potassium channel 2 (Mus musculus) (P35561 whole entry, looked up): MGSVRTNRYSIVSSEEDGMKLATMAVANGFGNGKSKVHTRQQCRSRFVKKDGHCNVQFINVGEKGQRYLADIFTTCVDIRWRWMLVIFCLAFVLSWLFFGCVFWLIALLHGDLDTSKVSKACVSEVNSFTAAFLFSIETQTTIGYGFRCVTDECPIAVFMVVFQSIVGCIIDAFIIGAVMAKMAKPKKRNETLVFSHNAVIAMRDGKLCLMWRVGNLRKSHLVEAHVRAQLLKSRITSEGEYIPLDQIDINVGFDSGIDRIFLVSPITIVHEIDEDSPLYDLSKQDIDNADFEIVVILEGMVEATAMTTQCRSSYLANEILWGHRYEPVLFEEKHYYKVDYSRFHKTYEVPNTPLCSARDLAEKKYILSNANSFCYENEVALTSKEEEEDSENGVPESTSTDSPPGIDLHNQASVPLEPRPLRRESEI

This assay concerns the target Inward rectifier potassium channel 2 (Mus musculus) (UniProt P35561). In words: off-target blockade of inward rectifier Kir2.1 – cell-based, FluxOR thallium flux, CRC round 2, selectivity assay for KCNK9 inhibitor project, SAR follow-up (AID 540321). As to conditions: Kir2.1-expressing cells; series mostly up to 30 µM.
Turning to `CCOc1ccccc1NC(=O)c1cccc(NC(=O)c2cccc(OC)c2)c1`, the outcome was inactive.

As for `COc1ccccc1C(=O)Nc1cccc(NC(=O)c2ccccc2)c1`, the molecule was called inactive.

`O=C(Nc1ccccc1Cl)c1cccc(NC(=O)C2CCCC2)c1`: the molecule was classed as inactive.

Turning to `CC(C1CC2CCC1C2)n1c(-c2ccccc2Cl)n[nH]c1=S` (stereo not given), the molecule was called inactive.

As to `CCOc1ccccc1NC(=O)c1cccc(NC(=O)C2CCCC2)c1`, the call was inactive.

For `COc1cccc(C(=O)Nc2cccc(NC(=O)c3cccc(C)c3)c2)c1`, the result was inactive.

Consider `O=C(Nc1cccc(NC(=O)c2cccs2)c1)c1ccccc1`, for which the molecule was called inactive.

`CCOc1ccccc1NC(=O)c1cccc(NC(=O)CC2CCCCC2)c1`: the result was inactive.

As to `CCOc1ccccc1NC(=O)c1cccc(NC(=O)c2ccc(Cl)cc2)c1`, the call was inactive.

Consider `COc1cccc(C(=O)Nc2cccc(NC(=O)c3ccccc3)c2)c1`, for which the outcome was inactive.

Regarding `COc1ccccc1C(=O)Nc1cccc(NC(=O)c2cccc(C)c2)c1`, the molecule was called inactive.

Regarding `Cc1cccc(C(=O)Nc2cccc(NC(=O)c3ccc(C(F)(F)F)cc3)c2)c1`, the outcome was inactive.

Regarding `Cc1ccccc1-c1n[nH]c(=S)n1C(C)C1CC2CCC1C2` (stereo not given), the outcome was inactive.

As to `CCOc1cccc(NC(=O)c2cccc(NC(=O)C3CCCC3)c2)c1`, the outcome was inactive.

In the case of `Cc1cccc(C(=O)Nc2cccc(NC(=O)c3cccc(C(F)(F)F)c3)c2)c1`, the call was inactive.

As for `CCOc1ccccc1C(=O)Nc1cccc(NC(=O)c2ccccc2OC)c1`, the outcome was inactive.

As for `CCOc1ccccc1NC(=O)c1cccc(NC(=O)c2ccccc2C)c1`, the call was inactive.

Turning to `COc1ccccc1NC(=O)c1cccc(NC(=O)c2ccccc2C(F)(F)F)c1`, the molecule was classed as inactive.

As for `O=C(Nc1cccc(NC(=O)c2ccc(F)cc2)c1)c1ccccc1`, the molecule was called inactive.

Consider `O=C(Nc1cccc(NC(=O)c2cccc(C(F)(F)F)c2)c1)c1ccccc1`, for which the call was inactive.

For `CCOc1ccccc1NC(=O)c1cccc(NC(=O)C2CCOC2)c1` (stereo not given), the molecule was classed as inactive.

With `CCOc1ccccc1C(=O)Nc1cccc(NC(=O)c2cccc(C)c2)c1`, the molecule was classed as inactive.

`Cc1cccc(C(=O)Nc2cccc(NC(=O)c3ccccc3C)c2)c1`: the molecule was called inactive.

For `Cc1cccc(C(=O)Nc2cccc(NC(=O)c3ccc(Cl)cc3)c2)c1`, the molecule was called inactive.

Turning to `COc1ccccc1-c1n[nH]c(=S)n1C(C)C1CC2CCC1C2` (stereo not given), the molecule was called inactive.

Consider `CCOc1ccccc1NC(=O)c1cccc(NC(=O)C2CCCO2)c1` (stereo not given), for which the molecule was classed as inactive.

In the case of `COc1cccc(OC)c1C(=O)Nc1cccc(NC(=O)c2cccc(C)c2)c1`, the molecule was classed as inactive.

Turning to `Cc1cccc(C(=O)Nc2cccc(NC(=O)c3ccccc3OCC(C)C)c2)c1`, the call was inactive.

For `CC(C1CC2CCC1C2)n1c(-c2ccoc2)n[nH]c1=S` (stereo not given), the outcome was inactive.

`Cc1ccc(C(=O)Nc2cccc(NC(=O)c3ccccc3)c2)cc1`: the outcome was inactive.

Take `COc1ccc(C(=O)Nc2cccc(NC(=O)c3cccc(C)c3)c2)cc1`: the result was inactive.

As for `O=C(Nc1cccc(NC(=O)c2ccoc2)c1)c1ccccc1`, the outcome was inactive.

Turning to `CCOc1ccccc1C(=O)Nc1cccc(NC(=O)C2CCCC2)c1`, the molecule was classed as inactive.

In the case of `O=C(Nc1cccc(NC(=O)c2ccccc2C(F)(F)F)c1)c1ccccc1`, the outcome was inactive.

As to `CC(c1ccccc1)n1c(-c2ccco2)n[nH]c1=S` (stereo not given), the molecule was classed as inactive.
